# Results reported in PubChem BioAssay (NCATS).
# Results filed as inconclusive are left out. Calls of active or inactive are those of the source. Calls come from the whole dose curve; as a rule, active = well fitted inhibition curve with a large enough effect; inconclusive = small, poorly fitted or top-dose-only effect; inactive = flat fitted curve, though single readings scatter.
# Tested on: CP194
# Assay: qHTS profiling for inhibitors of Plasmodium falciparum proliferation (AID 504749); note: nearly all actives have a fitted effect of over 60% in size
# Details: P. falciparum in erythrocytes, SYBR Green DNA, 72 h; series mostly up to 28.7 µM
# How it was run: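 P. falciparum-infected erythrocytes (0.3% parasitemia, 2.5% hematocrit final) were exposed to compounds for 72 h at 37 C in 5% CO2, then lysed with SYBR Green buffer overnight at room temperature; parasite DNA fluorescence was normalized to artemisinin and DMSO controls.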
row,SMILES,outcome
1,O=C(O)Cc1ccc(CCNS(=O)(=O)c2ccc(Cl)cc2)cc1,inactive
2,NS(=O)(=O)c1ccc(NC(=O)CCC(=O)O)cc1,inactive
3,C=CCSCC1Nc2cc(Cl)c(S(N)(=O)=O)cc2S(=O)(=O)N1 (stereo not given),inactive
4,Cc1cccc(C)c1NC(=O)CC12CCCN1CCC2,inactive
5,CC(=O)Nc1cccc(O)c1,inactive
6,CNCc1ccccc1,inactive
7,COc1ccc(C(=O)NCc2ccc(OCCN(C)C)cc2)cc1OC,inactive
8,C=CCNC(N)=S,inactive
9,NS(=O)(=O)c1cc(-c2nn[nH]n2)c(NCc2cccs2)cc1Cl,inactive
10,CCOc1ccc(C(=O)OCCN(CC)CC)cc1,inactive
11,Cc1c(N(C)C)c(=O)n(-c2ccccc2)n1C,inactive
12,CCc1cccc(CC)c1NC(=O)CN(CC(=O)O)CC(=O)O,inactive
13,COC(=O)c1cccnc1,inactive
14,Cc1ccc(S(=O)(=O)NC(=O)NC2CCCCCCC2)cc1,inactive
15,CCCCCCCCCCCCCCCCC(C(=O)O)C(O)(CC(=O)O)C(=O)O (stereo not given),inactive
16,Cn1c(=O)c2c(ncn2CCO)n(C)c1=O,inactive
17,CCCC(O)C(CC)CO (stereo not given),inactive
18,CCCCCC(N)=O,inactive

row,SMILES,outcome
1,O=C(O)c1ccc[n+]([O-])c1,inactive
2,CC(CSC(=O)c1ccccc1)C(=O)N1C[C@@H](Sc2ccccc2)C[C@H]1C(=O)O (stereo not given in full),inactive
3,CCOc1cc(NC(C)=O)ccc1C(=O)OC,inactive
4,C[C@@H](N)C(=O)O,inactive
5,NS(=O)(=O)c1cc2c(cc1C(F)(F)F)NCNS2(=O)=O,inactive
6,NC(=O)NS(=O)(=O)c1ccc(N)cc1,inactive
7,O=C(O)c1ccccc1C(=O)Nc1ccc(S(=O)(=O)Nc2nccs2)cc1,inactive
8,CC(=O)NS(=O)(=O)c1ccc(N)cc1,inactive
9,O=C(O)Cn1c(C(=O)Nc2nc(-c3ccccc3Cl)cs2)cc2ccccc21,inactive
10,CC(O)CCCCn1c(=O)c2c(ncn2C)n(C)c1=O (stereo not given),inactive
11,CCCCCCCCCCCCCCCCN,inactive
12,CN1CCCN=C1COC(=O)C(O)(c1ccccc1)C1CCCCC1 (stereo not given),inactive
13,NS(=O)(=O)c1ccc(C(=O)O)cc1,inactive
14,Cn1c([N+](=O)[O-])cnc1COC(N)=O,inactive
15,O=C(O)c1ccccc1OP(=O)(O)O,inactive
16,c1ccc2[nH]ccc2c1,inactive
17,O=C(OOC(=O)c1ccccc1)c1ccccc1,inactive
